Reference: PubChem BioAssay
Several values for one entry are separate records, joined by “and”; a condition that tells them apart may be missing. Equal values may be shown once. Activity calls are given as the source filed them.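 The calls were made as follows: active = inhibition at or above 50% relative to wild type and mutant plate controls; inactive = inhibition below 50%.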

Experiment: loss of swimming-algae plug formation – whole organism, Chlamydomonas reinhardtii, WT vs cilia-less mutant, absorbance, 96-well, primary screen (AID 463189);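 also: 0% = wild type cc124 cells in DMSO and 100% = ciliumless bld1 mutant cells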
Settings: Chlamydomonas reinhardtii gravitaxis, OD600 absorbance, 2 days; at 10 µM; hits give high values

| Structure (SMILES) | inhibition |
| --- | --- |
| OCCN1CCN(CC/C=C2/c3ccccc3Sc3ccc(C(F)(F)F)cc32)CC1 | 15.6% (inactive) |
| O=C(O)c1ccccc1Nc1ccccc1 | 8.09% (inactive) |
| CC(C)(C)NCC(O)COc1cccc2[nH]c(=O)[nH]c12 (centres undefined) | 3.61% (inactive) |
| Fc1ccc(CN(C2=NCCN2)c2c(Cl)cccc2Cl)cc1 | -0.588% (inactive) |
| Cn1cc(C2=C(c3ccc(Cl)cc3Cl)C(=O)NC2=O)c2ccccc21 | -0.155% (inactive) |
| N#C/C(=C\c1ccc(O)c(O)c1)C(=O)NCc1ccccc1 | -4.45% (inactive) |
| Oc1ccc(Cn2cc[nH]c2=S)cc1 | 7.18% (inactive) |
| N=C(N)SCCN | -11.5% (inactive) |
| O=c1c(O)c(-c2ccc(O)c(O)c2)oc2cc(O)cc(O)c12 | 2.39% (inactive) |
| O=c1cc(O)cc(/C=C/c2ccc(O)c(O)c2)o1 | -6.22% (inactive) |
| CC(C)NC[C@H](O)COc1cccc2[nH]ccc12 | -3.11% (inactive) and 2.85% (inactive) |
| CCN(CC)CCOC(=O)c1cc(Cl)c(N)cc1OC | 2.34% (inactive) |
| NC1C=CC=C(C(=O)O)C1 (centres undefined) | -4.63% (inactive) |
| CC(N)(C(=O)O)c1ccc(C(=O)O)cc1 (centres undefined) | 5.26% (inactive) |
| O=C(O)Cc1ccc(O)c(O)c1 | 5.56% (inactive) |
| C#CC(N)CCC(=O)O (centres undefined) | -0.038% (inactive) |
| O=c1c2ccccc2nc2n1CCc1c-2[nH]c2ccccc12 | 2.73% (inactive) |
| CN1CC(O)C(O)C(O)C1CO (centres undefined) | 10.5% (inactive) |
| COc1ccc(NC(=O)c2ccc(-c3ccc(-c4noc(C)n4)cc3C)cc2)cc1N1CCN(C)CC1 | 47.6% (inactive) |
